About 83,000 compounds went through this panel and 20% of them were active in at least one assay; those are over-represented in the sample as a whole.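 Results are percent growth after 48 hours of single-concentration exposure. 100 means growth as in untreated cells, lower positive values show inhibition; negative values down to -100 show cell death.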 Values without a mark were called inactive. Active and inactive are the calls of the source. Rule for the calls: active = growth percent below 10; inactive = the rest.
What was measured:
Assay in all cases: NCI-60 one-dose screen, 48 h (100 = growth as untreated, 0 = no growth, -100 = all killed)
Conditions in all cases: 10 µM unless noted
DU-145 prostate = system: DU-145 prostate
K-562 leukemia = system: K-562 leukemia
MALME-3M melanoma = system: MALME-3M melanoma
MDA-MB-231 breast = system: MDA-MB-231 breast
RXF 393 renal = system: RXF 393 renal
SF-268 CNS = system: SF-268 CNS
SF-295 CNS = system: SF-295 CNS
SF-539 CNS = system: SF-539 CNS
UACC-257 melanoma = system: UACC-257 melanoma
M14 melanoma = system: M14 melanoma

CCc1ccc(CCCC(=O)O)cc1
growth (DU-145 prostate): 102%
growth (K-562 leukemia): 98.9%
growth (MALME-3M melanoma): 107%
growth (MDA-MB-231 breast): 100%
growth (RXF 393 renal): 112%
growth (SF-268 CNS): 102%
growth (SF-295 CNS): 98.5%
growth (SF-539 CNS): 103%
growth (UACC-257 melanoma): 106%
growth (M14 melanoma): 94.2%

C=CC[Se]C(=O)Cc1c(C)n(C(=O)c2ccc(Cl)cc2)c2ccc(OC)cc12
growth (DU-145 prostate): -35.6% (active)
growth (K-562 leukemia): 25.9%
growth (MALME-3M melanoma): -23.4% (active)
growth (MDA-MB-231 breast): -56% (active)
growth (RXF 393 renal): -57.5% (active)
growth (SF-268 CNS): 15.3%
growth (SF-295 CNS): -28.8% (active)
growth (SF-539 CNS): -89.5% (active)
growth (UACC-257 melanoma): -34.8% (active)
growth (M14 melanoma): -35.4% (active)

NS(=O)(=O)c1ccc(N=Nc2c(O)n(Cc3ccccc3)c3ccc(Cl)cc23)cc1
growth (DU-145 prostate): 87.3%
growth (K-562 leukemia): 82.4%
growth (MALME-3M melanoma): 70.5%
growth (MDA-MB-231 breast): 75.9%
growth (RXF 393 renal): 45.5%
growth (SF-268 CNS): 65.2%
growth (SF-295 CNS): 93.7%
growth (SF-539 CNS): 61.5%
growth (UACC-257 melanoma): 92.1%
growth (M14 melanoma): 88.1%

COC(=O)[C@]1(C)CCC[C@]2(C)[C@H]3C[C@H]4C(C(C)C)=C[C@]3(CC[C@H]21)[C@@H]1C(=O)CC[C@H](OCCC#N)[C@@H]14
growth (DU-145 prostate): 89.2%
growth (K-562 leukemia): 89.9%
growth (MALME-3M melanoma): 85.9%
growth (MDA-MB-231 breast): 73.9%
growth (RXF 393 renal): 55.5%
growth (SF-268 CNS): 74.3%
growth (SF-295 CNS): 77.7%
growth (SF-539 CNS): 91.7%
growth (UACC-257 melanoma): 99.1%
growth (M14 melanoma): 82.5%

O=C1NC(=C(Cl)Cl)/C(=N\S(=O)(=O)NCc2ccccc2)N1
growth (DU-145 prostate): 105%
growth (K-562 leukemia): 81.4%
growth (MALME-3M melanoma): 104%
growth (MDA-MB-231 breast): 115%
growth (RXF 393 renal): 113%
growth (SF-268 CNS): 102%
growth (SF-295 CNS): 114%
growth (SF-539 CNS): 93.7%
growth (UACC-257 melanoma): 85.6%
growth (M14 melanoma): 94.3%

O=C1c2c(c3c4ccccc4[nH]c3c3ccc4ccccc4c23)C(=O)N1CCN1CCNCC1
growth (DU-145 prostate): 8.13% (active)
growth (K-562 leukemia): -41.5% (active)
growth (MALME-3M melanoma): 80.7%
growth (MDA-MB-231 breast): -66.8% (active)
growth (RXF 393 renal): 91.6%
growth (SF-268 CNS): 80.1%
growth (SF-295 CNS): 89.4%
growth (SF-539 CNS): 82.6%
growth (UACC-257 melanoma): 109%
growth (M14 melanoma): 6.23% (active)

COc1ccccc1CNc1c2ccccc2nc2ccccc12
growth (DU-145 prostate): 50.5%
growth (K-562 leukemia): 10.1%
growth (MALME-3M melanoma): 45.9%
growth (MDA-MB-231 breast): 57.6%
growth (RXF 393 renal): 30.6%
growth (SF-268 CNS): 65.1%
growth (SF-295 CNS): 37.4%
growth (SF-539 CNS): 21.2%
growth (UACC-257 melanoma): 64.1%
growth (M14 melanoma): 40.8%

CN(C)S(=O)(=O)c1cccc(C(=O)Nc2nc(-c3ccc(F)c(F)c3)cs2)c1
growth (DU-145 prostate): 70.7%
growth (K-562 leukemia): 39.4%
growth (MALME-3M melanoma): 90.9%
growth (MDA-MB-231 breast): 69.4%
growth (RXF 393 renal): 55.1%
growth (SF-268 CNS): 88.9%
growth (SF-295 CNS): 49.3%
growth (SF-539 CNS): 66.4%
growth (UACC-257 melanoma): 42.5%
growth (M14 melanoma): 60.8%

O=c1c2ccccc2n2cnc3ccc(Cl)c1c32
growth (DU-145 prostate): 62.8%
growth (K-562 leukemia): 97.2%
growth (MALME-3M melanoma): 90.7%
growth (MDA-MB-231 breast): 90.7%
growth (RXF 393 renal): 69.8%
growth (SF-268 CNS): 86.9%
growth (SF-295 CNS): 85.9%
growth (SF-539 CNS): 88.4%
growth (UACC-257 melanoma): 95.7%
growth (M14 melanoma): 83.9%

CN1CCN(C(=O)c2ccc(NC(=O)c3cc4c(nn3)NCCN4Cc3cc(Cl)ccc3Cl)cc2)CC1
growth (DU-145 prostate): 88.2%
growth (K-562 leukemia): 6.45% (active)
growth (MALME-3M melanoma): 73.8%
growth (MDA-MB-231 breast): 82.2%
growth (RXF 393 renal): 64.2%
growth (SF-268 CNS): 58.9%
growth (SF-295 CNS): 67.6%
growth (SF-539 CNS): 52.3%
growth (UACC-257 melanoma): 101%
growth (M14 melanoma): 72.6%

Cn1ccnc1C(=O)/C=C/c1ccc(C(=O)Nc2ccc(Cl)cc2)cc1
growth (DU-145 prostate): 10.9%
growth (K-562 leukemia): 2.13% (active)
growth (MALME-3M melanoma): 51.5%
growth (MDA-MB-231 breast): 1.85% (active)
growth (RXF 393 renal): -57.1% (active)
growth (SF-268 CNS): 0.451% (active)
growth (SF-295 CNS): 27.3%
growth (SF-539 CNS): -73.4% (active)
growth (UACC-257 melanoma): 51.6%
growth (M14 melanoma): 6.17% (active)

CSc1nc2ncc([N+](=O)[O-])c(=O)n2[nH]1
growth (DU-145 prostate): 110%
growth (K-562 leukemia): 104%
growth (MALME-3M melanoma): 101%
growth (MDA-MB-231 breast): 108%
growth (RXF 393 renal): 105%
growth (SF-268 CNS): 98.8%
growth (SF-295 CNS): 96.6%
growth (SF-539 CNS): 100%
growth (UACC-257 melanoma): 105%
growth (M14 melanoma): 98.4%

CCCc1c(OC(=O)c2ccccc2)nc2[nH]c(=O)sc2c1C
growth (DU-145 prostate): 106%
growth (K-562 leukemia): 112%
growth (MALME-3M melanoma): 95.1%
growth (MDA-MB-231 breast): 104%
growth (RXF 393 renal): 101%
growth (SF-268 CNS): 97.1%
growth (SF-295 CNS): 102%
growth (SF-539 CNS): 99%
growth (UACC-257 melanoma): 98.5%
growth (M14 melanoma): 99.4%

CN(C)CC(C)(C)C(=O)/C=C/c1ccccc1
growth (DU-145 prostate): -46.5% [25 µM] (active)
growth (K-562 leukemia): 1.32% [25 µM] (active)
growth (MALME-3M melanoma): -69.5% [25 µM] (active)
growth (MDA-MB-231 breast): -10.9% [25 µM] (active)
growth (RXF 393 renal): -77.2% [25 µM] (active)
growth (SF-268 CNS): 1.85% [25 µM] (active)
growth (SF-295 CNS): 7.02% [25 µM] (active)
growth (SF-539 CNS): -77.2% [25 µM] (active)
growth (UACC-257 melanoma): -43.5% [25 µM] (active)
growth (M14 melanoma): -50.4% [25 µM] (active)

CC1=C2[C@@H](CC1)[C@]1(C)O[C@@](C(C)C)(C[C@H]1OC(=O)[C@H](C)O)[C@H]2OC(=O)/C=C/c1ccccc1
growth (DU-145 prostate): 105%
growth (K-562 leukemia): 68.7%
growth (MALME-3M melanoma): 101%
growth (MDA-MB-231 breast): 83.1%
growth (RXF 393 renal): 30.8%
growth (SF-268 CNS): 41%
growth (SF-295 CNS): 78.7%
growth (SF-539 CNS): 96.8%
growth (UACC-257 melanoma): 90.5%
growth (M14 melanoma): 87.2%

O=C1Nc2ccc(C(=O)O)cc2/C1=N/c1nnc(Sc2ccccc2)s1
growth (DU-145 prostate): 110%
growth (K-562 leukemia): 96.2%
growth (MALME-3M melanoma): 113%
growth (MDA-MB-231 breast): 106%
growth (RXF 393 renal): 117%
growth (SF-268 CNS): 96.4%
growth (SF-295 CNS): 102%
growth (SF-539 CNS): 96.8%
growth (UACC-257 melanoma): 107%
growth (M14 melanoma): 104%

COC(=O)c1cc(N=C2NC(=O)/C(=C/C=C/c3ccccc3)S2)ccc1O
growth (DU-145 prostate): 16.8%
growth (K-562 leukemia): 14.4%
growth (MALME-3M melanoma): 65.3%
growth (MDA-MB-231 breast): 54.7%
growth (RXF 393 renal): -12.8% (active)
growth (SF-268 CNS): 61.7%
growth (SF-295 CNS): 20.3%
growth (SF-539 CNS): 12.4%
growth (UACC-257 melanoma): 70.9%
growth (M14 melanoma): 11.3%

COc1cc2c(c(OC)c1OC)CCC(c1cccc(C(=O)Nc3cccc(Cl)c3)c1)O2 (stereo not given)
growth (DU-145 prostate): 81%
growth (K-562 leukemia): 38.2%
growth (MALME-3M melanoma): 75.2%
growth (MDA-MB-231 breast): 25.7%
growth (RXF 393 renal): 66.9%
growth (SF-268 CNS): 72.1%
growth (SF-295 CNS): 65%
growth (SF-539 CNS): 77.6%
growth (UACC-257 melanoma): 74.5%
growth (M14 melanoma): 62.1%

O=C1/C=C/[C@@H](O)[C@@H]2C[C@@H](O)C[C@H]2/C=C/CCC[C@H](CCc2ccccc2)O1
growth (DU-145 prostate): 14.1%
growth (K-562 leukemia): 17.7%
growth (MALME-3M melanoma): -14.2% (active)
growth (MDA-MB-231 breast): -65.1% (active)
growth (RXF 393 renal): -4.18% (active)
growth (SF-268 CNS): 16.6%
growth (SF-295 CNS): 1.38% (active)
growth (SF-539 CNS): 26.3%
growth (UACC-257 melanoma): 25.4%
growth (M14 melanoma): 7.17% (active)

c1ccc2cc(C[n+]3ccn(CCCCCCCCCCn4cc[n+](Cc5ccc6ccccc6c5)c4)c3)ccc2c1
growth (DU-145 prostate): 28.4%
growth (K-562 leukemia): 8.6% (active)
growth (MALME-3M melanoma): -20.4% (active)
growth (MDA-MB-231 breast): 16.5%
growth (RXF 393 renal): 9.07% (active)
growth (SF-268 CNS): 13.7%
growth (SF-295 CNS): 16.5%
growth (SF-539 CNS): 10.4%
growth (UACC-257 melanoma): -13.8% (active)
growth (M14 melanoma): 31.8%

O=C(CN1CCOCC1)Nc1nc(-c2cc3ccccc3oc2=O)cs1
growth (DU-145 prostate): 106%
growth (K-562 leukemia): 96.3%
growth (MALME-3M melanoma): 102%
growth (MDA-MB-231 breast): 93.6%
growth (RXF 393 renal): 109%
growth (SF-268 CNS): 90.1%
growth (SF-295 CNS): 101%
growth (SF-539 CNS): 97.6%
growth (UACC-257 melanoma): 106%
growth (M14 melanoma): 101%

O=C(N/N=C/c1ccc(Cl)cc1)c1[nH]c2ccc(Cl)cc2c1-c1ccccc1
growth (DU-145 prostate): -2.5% (active)
growth (K-562 leukemia): 39.3%
growth (MALME-3M melanoma): 62.3%
growth (MDA-MB-231 breast): 9.64% (active)
growth (RXF 393 renal): 34.6%
growth (SF-268 CNS): 27.2%
growth (SF-295 CNS): -24.1% (active)
growth (SF-539 CNS): -0.139% (active)
growth (UACC-257 melanoma): 59.9%
growth (M14 melanoma): 20.2%

CCOC(=O)[C@@H]1CSC(CC)=C(C(=O)O)N1
growth (DU-145 prostate): 118%
growth (K-562 leukemia): 8.66% (active)
growth (MALME-3M melanoma): 104%
growth (MDA-MB-231 breast): 105%
growth (RXF 393 renal): 109%
growth (SF-268 CNS): 116%
growth (SF-295 CNS): 111%
growth (SF-539 CNS): 93.4%
growth (UACC-257 melanoma): 89.1%
growth (M14 melanoma): 98.6%

O=S(=O)(NCCNc1nccc(-c2c(-c3ccc(F)c(O)c3)nc3sccn23)n1)c1ccc(O)cc1
growth (DU-145 prostate): 43.8%
growth (K-562 leukemia): 28.9%
growth (MALME-3M melanoma): 31%
growth (MDA-MB-231 breast): 45.6%
growth (RXF 393 renal): 25.8%
growth (SF-268 CNS): 37%
growth (SF-295 CNS): 60.2%
growth (SF-539 CNS): 81.2%
growth (UACC-257 melanoma): 58.9%
growth (M14 melanoma): 27.2%

— PubChem BioAssay (NCI)
